NS1 function inh – influenza NS1 inhibition. Potency, µM (series often up to 46.1 µM), for the others: at the highest dose activity, positive = more growth. 270,000 compounds, 0.4% hits. AID 2326; also: potency is read from the fitted curve at half-maximal effect; actives are rising curves; nearly all actives have a fitted effect of over 50% in size
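Read-out: OD600 growth recovery of NS1-expressing budding yeast. Cells grown overnight at 30C in -URA glucose medium, washed, resuspended and diluted 1:100 in 2% galactose assay medium, pH 6.0. Same strain lacking NS1 served as positive control.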
LmPK inh – LmPK (Leishmania mexicana) enzyme inhibition. purified LmPK, Kinase-Glo ATP luminescence, 1 h. AID 1721. 290,000 compounds, 0.37% hits. Potency, µM (titrated, usually from 57.5 µM), inactives show top-dose activity change, negative = inhibition, actives largely listed as inhibitors. Q27686; active = well fitted curve in the direction sought with a large enough effect; inconclusive = small, poorly fitted or top-dose-only effect, or another doubt; inactive = no such curve, though single readings can be large; an effect the other way counts as inactive or inconclusive; also: potency is read from the fitted curve at half-maximal effect; % is scaled to controls: 0 for no effect and ±100 for the full control effect
Target sequence (Q27686 whole entry, looked up): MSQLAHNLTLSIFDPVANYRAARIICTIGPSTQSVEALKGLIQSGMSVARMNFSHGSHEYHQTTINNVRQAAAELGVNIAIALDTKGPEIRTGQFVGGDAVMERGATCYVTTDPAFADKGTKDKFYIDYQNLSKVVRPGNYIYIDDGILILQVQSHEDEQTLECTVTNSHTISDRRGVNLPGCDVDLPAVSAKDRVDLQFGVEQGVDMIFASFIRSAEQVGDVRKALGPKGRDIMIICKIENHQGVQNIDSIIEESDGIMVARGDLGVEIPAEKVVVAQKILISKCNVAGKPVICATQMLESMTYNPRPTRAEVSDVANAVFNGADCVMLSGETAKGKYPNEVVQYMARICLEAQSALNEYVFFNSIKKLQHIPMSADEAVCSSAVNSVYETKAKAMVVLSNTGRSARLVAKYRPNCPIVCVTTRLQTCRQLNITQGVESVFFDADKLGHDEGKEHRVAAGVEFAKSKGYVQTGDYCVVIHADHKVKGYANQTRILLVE
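In 50 mM imidazole pH 7.2 with 7 mM MgCl2, LmPK (0.1 nM) turned over PEP (0.5 mM) and ADP (0.1 mM) for 1 h at room temperature. Luciferase read-out of ATP.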
CHX counter – affects cycloheximide protein synthesis inhibition readout, counter-screen; cell reporter, cycloheximide protein synthesis inhibition counterscreen; max response, %; 300,000 compounds, 12% hits; AID 2314; in the data active = max response mostly above about 13%, no sharp cut-off; inactive = mostly below about 14%; also: read at 38.3 µM for the half of the compounds with a filed dose; 0% is about no effect
Tb PYK inh – T. brucei pyruvate kinase inhibition; Q57TT1; TbPYK enzyme, Kinase-Glo Plus ATP luminescence, 45 min; Potency, µM (doses to about 76.8 µM), for inactives: top-dose activity, negative = inhibition, actives largely listed as inhibitors; 410,000 compounds, 0.12% hits; AID 624173; active = well fitted curve in the direction sought with a large enough effect; inconclusive = small, poorly fitted or top-dose-only effect, or another doubt; inactive = no such curve, though single readings can be large; an effect the other way counts as inactive or inconclusive; also: potency is read from the fitted curve at half-maximal effect; % is scaled to controls: 0 for no effect and ±100 for the full control effect; nearly all actives have a fitted effect of over 50% in size
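Quantitative HTS: titrated library compounds versus trypanosomal pyruvate kinase in TEA buffer (pH 7.2) containing KCl, MgCl2, BSA and Tween-20. Reactions were initiated with ADP, 130 uM final. Kinase-Glo Plus luminescence was read after 45 min at RT.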
Shiga inhibitor – Shiga toxin inhibition; Vero cells, Shiga toxin protein synthesis inhibition reporter; 290,000 compounds, 9.2% hits; inhibition, % at 38.7 µM; in the data active = inhibition mostly above about 28%, no sharp cut-off; inactive = mostly below about 43%; also: 0% is about no effect
SARS PLpro yeast – inhibitors of SARS-CoV papain-like protease in yeast; Potency, µM (doses to about 32.9 µM), inactives show at the highest dose activity, positive = growth rescue, actives largely listed as activators; S. cerevisiae expressing SARS-CoV PLpro, growth rescue; 330,000 compounds, 0.19% hits; also: potency is read from the fitted curve at half-maximal effect; 0% is about no effect; nearly all actives have a fitted effect of over 55% in size
* marks the source's active call; other numbers are inactive results; u = inconclusive; x = no result given; + = active, no number; [ ] = remark or other dose. Shown is part of a subset that was picked to be rich in hits. Unless noted, calls follow the shape of the full dose curve.

SMILES	NS1 function inh	LmPK inh	CHX counter	Tb PYK inh	Shiga inhibitor	SARS PLpro yeast
CN(C)c1cccc(NC(=O)Cc2ccc(F)cc2)c1	-11.8%	6.8%	11.3	-4.9%	29.2	-3.1%
CCCn1c(CCC(=O)Nc2cc(OC)cc(OC)c2)nc2cccnc21	x	x	x	-1.6%	x	x
COc1ccc(/C=N/NC(=O)c2ccccc2F)cc1CN1CCN(c2ccc(F)cc2)CC1	16.8%	1.8%	10.8	1.9%	-5.7	-6.5%
O=C(Cc1ccccc1)N/N=C/c1ccccc1F	0.8%	-0.8%	-2.2	x	57.9*	-4.0%
CC(=O)N[C@@H](Cc1ccc(O)cc1)C(=O)N[C@H](C(=O)N[C@@H](C)C(=O)N[C@H](C#N)CC(=O)O)C(C)C	x	x	x	x	x	3.1%
COc1ccccc1CN1C(=O)CN(C2CCCCCC2)C(=O)C1c1ccc(C)cc1 (stereo not drawn)	x	x	x	-4.3%	x	x
CN1CCC(CNC(=O)Nc2ccccc2)(c2ccccc2)CC1	-8.4%	-1.5%	-3.5	-5.8%	-1.1	-12.5%
O=C1c2ccccc2C(=O)N1c1ccc(Cc2ccncc2)cc1	-2.3%	-2.8%	14.8*	3.3%	37.6	6.7%
Cc1sc(-n2cccc2)c(C(C)NC(=O)Nc2ccccc2Cl)c1C (stereo not drawn)	x	x	x	0.0%	x	x
CCOC(=O)CC1(NC(=O)C2CCC(=O)N(CCc3ccccc3)C2)CCCCC1 (stereo not drawn)	10.0%	-2.1%	19.6*	-10.1%	30.3*	-1.1%
Cc1ccc(OCCn2c(=O)oc3ccc(C)cc32)cc1	-2.7%	2.0%	19.7*	-0.5%	24.4	-1.5%
C/C(=N\Nc1nc(N)cc(Cl)n1)c1ccc(F)cc1	5.3%	-3.1%	41.3*	1.1%	70.0*	-3.1%
Cc1[nH]n(-c2ccccc2)c(=O)c1/C=N/N(C)c1ccccc1	-20.3%	-1.2%	6.7	0.0%	45.5*	-0.3%
c1ccc(-c2csc(N3CCCCCC3)n2)cc1	-6.2%	-0.6%	33.4*	-13.6%	+	-0.3%
Cc1csc(SCC(=O)NC2CCC(C)CC2)n1 (stereo not drawn)	x	x	x	1.8%	x	x
O=C(Nc1ccccc1Cl)NC1CCCCCCC1	-3.5%	0.8%	39.7*	2.3%	57.5*	-4.5%
Nc1nc(NC(=O)c2ccc(Cl)cc2)nn1-c1ccccc1	16.7%	4.6%	17.3*	2.9%	32.9	5.7%
Cc1cc(C)nc(Nc2cccc(Cl)c2)n1	-19.9%	-0.9%	15.1*	2.2%	33.6	-10.1%
CC1=C(C)CC(C(=O)NCc2cccc(Cl)c2)C(C(=O)O)C1 (stereo not drawn)	25.6%	-7.9%	-2.7	x	-14.9	-1.6%
CC(=O)c1c(C)oc2c1C(=O)c1ccccc1C2=O	-15.6%	-6.5%	-2.7	-9.5%	22.5	25.7%
COc1ccc(CNC(=O)COC(=O)C2(C)CC2(Cl)Cl)cc1 (stereo not drawn)	x	x	x	1.0%	x	-0.6%
O=C(CCNS(=O)(=O)c1ccc(F)c(F)c1)NCCN1CCOCC1	x	x	x	0.4%	x	8.4%
O=C(CCN1C(=O)C2C3C=CC(C3)C2C1=O)Nc1ccc2ncccc2c1 (stereo not drawn)	-5.0%	-5.6%	45.4*	-1.0%	64.3*	5.1%
O=C(Nc1cccc(Cl)c1)c1ccccc1	x	x	x	1.2%	x	-3.6%
O=C1/C(=C/c2ccc(Br)cc2)Oc2cc(O)ccc21	-57.3%	0.4%	28.6*	-7.2%	60.8*	-9.5%
SMILES	NS1 function inh	LmPK inh	CHX counter	Tb PYK inh	Shiga inhibitor	SARS PLpro yeast
O=C(O)/C=C\c1ccc[c]([Sb])c1	5.2%	x	x	x	x	x
COc1ccc(S(=O)(=O)N2CCN(Cc3ccco3)CC2)cc1	-23.0%	-1.7%	-3.8	4.5%	-5.8	5.2%
CCc1ccc(NC(=O)c2cc(-c3ccco3)on2)cc1	-3.2%	3.7%	52.5*	-8.8%	57.4*	6.2%
C=CCNC(=O)c1ccc2c3n(nc2c1)-c1ccc(Cl)cc1CO3	x	x	x	1.9%	x	x
COC(CNc1ncnc2sc(-c3ccccc3)cc12)OC	1.7%	-3.0%	13.6	2.5%	25.9	0.6%
CC1CCN(CC(=O)Nc2ccc(Cl)cc2[N+](=O)[O-])CC1	x	-9.3%	17.9*	1.5%	16.5	0.5%
Cc1ccc(C(=O)/C=C/c2ccc3c(c2)OCCO3)c(O)c1	-4.1%	-7.3%	39.9*	-6.9%	86.5*	-1.0%
COCC(=O)Nc1nc(-c2ccc(-c3ccccc3)cc2)cs1	-13.2%	-2.3%	64.7*	-0.5%	80.9*	3.8%
O=C(NCCc1ccc(C(F)(F)F)cc1)C1CCC(=O)N(CCc2cccc(F)c2)C1 (stereo not drawn)	-4.0%	-13.3%	16.4*	4.5%	11.2	1.0%
COc1ccc(CC(=O)Nc2cccc(-c3nnc(-c4ccc(C)cc4)o3)c2)cc1OC	-44.5%	1.4%	24.6*	1.6%	43.7	-7.4%

Screening data deposited in PubChem by National Center for Advancing Translational Sciences (NCATS).
